# PubChem BioAssay (NCATS)
# Inconclusive results are not listed. Entries that show only a call come without a potency. Values without a mark were called inactive. The source made the active and inactive calls. Calls come from the whole dose curve; as a rule, active = well fitted curve in the direction sought with a large enough effect; inconclusive = small, poorly fitted or top-dose-only effect, or another doubt; inactive = no such curve, though single readings can be large; an effect the other way counts as inactive or inconclusive.
# What was measured:
# [1] = test system: Zika virus NS2B-NS3 protease; test: Primary screen GU AMC qHTS for Zika virus inhibitors (AID 1347154); settings: Zika NS2B-NS3 unlinked protease, AMC fluorogenic substrate; series mostly up to 54.1 µM; note: nearly all actives have a fitted effect of over 70% in size; note: potency is the fitted concentration of half-maximal effect
# Outline: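 Fluorogenic AMC-substrate cleavage by noncovalent NS2B-NS3 protease complex (25 nM, pH 8.0 Tris buffer with Tween 20) followed for 15 minutes at room temperature (~20% conversion). Percent inhibition from ex340/em450 signal change, fitted by 4-parameter Hill equation.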
# [2] = test system: Zika virus NS2B-NS3 protease (unlinked complex); test: Primary screen GU Rhodamine qHTS for Zika virus inhibitors: Unlinked NS2B-NS3 protease assay (AID 1347159); settings: Recombinant ZIKV NS2B-NS3 protease, Rhodamine110 substrate fluorescence; series mostly up to 107 µM; note: nearly all actives have a fitted effect of over 60% in size; note: potency is the fitted concentration of half-maximal effect
# Outline: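 Compounds, tested up to 114 microM, were incubated for 15 minutes with 25 nM unlinked NS2B-NS3 protease at pH 8.0. Cleavage of 1.5 microM Rhodamine110 substrate was then followed by fluorescence for 15 minutes.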
# [3] = test system: Zika virus NS2B-NS3 protease (linked construct); test: Primary screen NINDS Rhodamine qHTS for Zika virus inhibitors (AID 1347160); settings: purified NS2B-NS3 protease, Rhodamine110 substrate fluorescence; series mostly up to 57.1 µM; note: nearly all actives have a fitted effect of over 55% in size
# Outline: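 Percent inhibition, normalized to uninhibited and enzyme-free controls, is fitted to a 4-parameter Hill equation. Fluorescence change comes from a 15-min cleavage of 1.5 microM bis-peptide Rhodamine110 substrate by 25 nM linked NS2B-NS3 at room temperature.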
# [4] = Confirmatory screen GU Rhodamine qHTS for Zika virus inhibitors qHTS (AID 1347157); settings: purified enzyme assay, Rhodamine110 substrate fluorescence, 15 min; series mostly up to 114 µM; note: nearly all actives have a fitted effect of over 70% in size
# Outline: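 A qHTS format was used, with compound concentrations ranging up to 114 microM. Each compound was preincubated with 25 nM NS2B-NS3 protease, and the substrate was then added at 1.5 microM. Curves were fitted with a 4-parameter Hill model.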
# [5] = qHTS to identify inhibitors of the type 1 interferon - major histocompatibility complex class I in skeletal muscle: primary screen against the NCATS Mechanism Interrogation Plate v5.0 (MIPE) Libary (AID 1347411); settings: iHSKM cells + IFN-b, HiBiT-tagged MHC-I luminescence, 24 h; series mostly up to 45.8 µM; note: nearly all actives have a fitted effect of over 65% in size
# Outline: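 Immortalized human myoblasts (C25cl48) with HiBit knocked into endogenous HLA-B*08:01 were stimulated with 4 ng/ml IFN-beta and given compounds in 11-point 1:3 titration from 46 uM. After 24 h at 37 C, lytic HiBiT luminescence was read.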
structure (smiles),measurement,setting,value
Cc1cc(C=c2sc3nc4ccccc4n3c2=O)c(C)n1-c1ccccc1,Potency,[1],inactive
CCOc1cc(N2CCC(O)CC2)ccc1Nc1ncc2c(n1)N(C)c1ccccc1C(=O)N2C,Potency,[1],inactive
COc1ccc(C2=N[C@H](c3ccc(Cl)cc3)[C@H](c3ccc(Cl)cc3)N2C(=O)N2CCNC(=O)C2)c(OC(C)C)c1,Potency,[1],inactive
COc1ccc(-c2oc3cc(OC)ccc3c2C(=O)c2ccc(C#N)cc2)cc1,Potency,[1],inactive
CC(C=CC1=C(C)CCCC1(C)C)=CC=CC(C)=CC(=O)O,Potency,[1],inactive
O=S(=O)(N=Cc1c(O)ccc2ccccc12)c1cccs1,Potency,[1],inactive
C[C@]12CC[C@H](O)CC1=CC[C@@H]1[C@H]2CC[C@]2(C)C(c3cccnc3)=CC[C@H]12,Potency,[1],inactive
COc1ccc(-c2ccc3c(N4CCOC[C@H]4C)nc(N4CCOC[C@H]4C)nc3n2)cc1CO,Potency,[1],6.81 µM (active)
COc1ccc2c3n(c(=NC(=O)c4cccnc4)nc2c1OC)CCN3,Potency,[1],inactive
CCc1cc(Nc2nccc(-c3c(-c4ccc(OC)c(C(=O)Nc5c(F)cccc5F)c4)nc4ccccn34)n2)c(OC)cc1N1CCC(N2CCN(S(C)(=O)=O)CC2)CC1,Potency,[1],inactive
same,Potency,[2],inactive
same,Potency,[3],inactive
Cc1ccc(NC(=O)c2cccc(C(C)(C)C#N)c2)cc1Nc1ccc2ncn(C)c(=O)c2c1,Potency,[1],inactive
OCCn1cc(-c2cnc3nnn(Cc4ccc5ncccc5c4)c3n2)cn1,Potency,[1],inactive
same,Potency,[4],inactive
same,Potency,[2],50.1 µM (active)
same,Potency,[3],inactive
same,Potency,[5],inactive
Nc1nccc(-c2ccc3noc(-c4ccc(Cl)cc4)c3c2)n1,Potency,[1],inactive
CCn1c(-c2nonc2N)nc2c(C#CC(C)(C)O)ncc(OC[C@H]3CCCNC3)c21,Potency,[1],inactive
O=C(c1cc(Cc2n[nH]c(=O)c3ccccc23)ccc1F)N1CCN(C(=O)C2CC2)CC1,Potency,[1],inactive
same,Potency,[2],inactive
same,Potency,[3],inactive
Cc1c(CN2CCN(C(=O)C(C)C)CC2)sc2c(N3CCOCC3)nc(-c3cnc(N)nc3)nc12,Potency,[1],inactive
OCCC#Cc1nc(-c2ccc(F)cc2)c(-c2ccncc2)n1CCCc1ccccc1,Potency,[1],inactive
CCn1c(-c2nonc2N)nc2cnc(Oc3cccc(NC(=O)c4ccc(OCCN5CCOCC5)cc4)c3)cc21,Potency,[1],inactive
CCOc1cc(C=C2C(=O)N(c3ccccc3)N=C2C)cc(Cl)c1OCC(=O)OC,Potency,[1],inactive
Cc1csc(NC(=O)c2sc3nc4c(c(C(F)(F)F)c3c2N)CCC4)n1,Potency,[1],inactive
same,Potency,[2],inactive
same,Potency,[3],inactive
O=C1[C@H](Cc2ccc(O)cc2)N2C(=O)CCN(C(=O)NCc3ccccc3)[C@H]2CN1Cc1cccc2ccccc12,Potency,[1],inactive
CNCc1ccc(-c2[nH]c3cc(F)cc4c3c2CCNC4=O)cc1,Potency,[1],24.1 µM (active)
same,Potency,[2],inactive
same,Potency,[3],inactive
